The full data set covers some 8,800 targets. This sample favours those with a hit. About 0.5% of all pairs of compound and target were hits.
Legend:
Test in all cases: log2 fold change, soluble protein after heating vs DMSO (PISA); higher = thermal stabilisation; K562 lysate, 10 uM; active = over 0.2 and 3.5 SD of the protein, either way, in both replicates (recomputed)
erlotinib = compound: C#Cc1cccc(Nc2ncnc3cc(OCCOC)c(OCCOC)cc23)c1 [erlotinib]
Outline: (§1)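 Values give the log-two fold change in thermal stability against solvent controls, from duplicates. Crude K562 extract at 1 mg/mL protein, made by dounce homogenisation in PBS pH 7.4 with 1 mM MgCl2, was treated with 10 μM compound for 30 min. After 3 min heating across 48°C-58°C, aliquots were pooled, adjusted to 0.5% NP-40 at 4°C and centrifuged at 21,000xg for 90 min. The supernatant was measured by TMTpro 16plex LC-MS/MS with channel sums equalised.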

[1] = compound: C/C(=N\NC(=O)C1=CC(=CC=C1)S(=O)(=O)N2CCOCC2)/C3=C(C=CC(=C3)Cl)O
Outline: as §1

[2] = compound: C1=CC(=CC=C1C2=NC3=C(N2)C=C(C=C3)C(=O)N)OC4=CC=C(C=C4)Cl
Outline: as §1

[3] = compound: C1=CC2=C(C=CC(=C2)/C=C\3/C(=O)NC(=NCC4=CC=CS4)S3)N=C1
Outline: as §1

[4] = compound: C1=CC2=NC=CN=C2C=C1/C=C/3\C(=O)NC(=O)S3
Outline: as §1

[5] = compound: C1=CC=C(C=C1)C2=NC(=C(N2)C3=CC=NC=C3)C4=CC(=C(C=C4)Cl)O
Outline: as §1

[6] = compound: C1=CC=C2C(=C1)C3=NNC4=CC=CC(=C43)C2=O
Outline: as §1

[7] = compound: C1CCN(C1)C(=O)NC2=CC=CC(=C2)NC3=NC=C(C(=N3)NCCC4=CN=CN4)Br
Outline: as §1

[8] = compound: C1CN(CCC1(CC2=CC=C(C=C2)Cl)N)C3=NC=NC4=C3C=CN4
Outline: as §1

IRAK-1-4 Inhibitor I = compound: C1COCCN1CCN2C3=CC=CC=C3N=C2NC(=O)C4=CC(=CC=C4)[N+](=O)[O-] [IRAK-1-4 Inhibitor I]
Outline: as §1

ibrutinib = compound: C=CC(=O)N1CCC[C@@H](n2nc(-c3ccc(Oc4ccccc4)cc3)c3c(N)ncnc32)C1 [ibrutinib]
Outline: as §1

[9] = compound: CC(=O)c1cnc2ccc(-c3cc(Cl)c(O)c(Cl)c3)nc2c1N[C@H]1CC[C@H](CN(C)C)CC1
Outline: as §1

ralimetinib = compound: CC(C)(C)Cn1c(N)nc2ccc(-c3[nH]c(C(C)(C)C)nc3-c3ccc(F)cc3)nc21 [ralimetinib]
Outline: as §1

[10] = compound: CC(C)(O)CC(=O)NCCn1ccc2ncnc(Nc3ccc(Oc4cccc(C(F)(F)F)c4)c(Cl)c3)c21
Outline: as §1

[11] = compound: CC(C)C1=C2N=C(C=C(N2N=C1)NCC3=CC=CC=C3)NCCCCCCN
Outline: as §1

[12] = compound: CC1=C(C(CC(=O)N1)C2=CC=C(C=C2)C(F)(F)F)C(=O)NC3=C(C=C4C(=C3)C=NN4)F
Outline: as §1

[13] = compound: CC1=C(C2=C(C=C1)C(=O)C3=CC=CC=C3N2CCCN)C
Outline: as §1

[14] = compound: CC1=C(C=C(C=C1)NC(=O)C2=CC(=CC=C2)C(C)(C)C#N)NC3=CC4=C(C=C3)N=CN(C4=O)C
Outline: as §1

[15] = compound: CC1=C(C=C(C=C1)NC(=O)C2=CC(=CC=C2)N(C)C)NC(=O)C3=CC=C(C=C3)O
Outline: as §1

[16] = compound: CC1=CC=C(C=C1)SC2=C3C=C(SC3=CN=C2)C(=O)N
Outline: as §1

Measured: log2 fold change

HMGN5 (UniProt P82970)
Chain of UniProt P82970 (P82970 whole entry, looked up): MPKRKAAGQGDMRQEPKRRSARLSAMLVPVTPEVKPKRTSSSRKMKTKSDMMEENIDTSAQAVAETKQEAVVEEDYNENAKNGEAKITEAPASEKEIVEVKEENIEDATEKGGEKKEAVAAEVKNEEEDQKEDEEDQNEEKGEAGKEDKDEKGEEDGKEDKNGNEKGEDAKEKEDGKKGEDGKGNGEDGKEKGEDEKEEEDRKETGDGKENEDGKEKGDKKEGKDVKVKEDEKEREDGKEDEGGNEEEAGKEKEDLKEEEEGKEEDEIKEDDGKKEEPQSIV
inactive: erlotinib 0.013 | [1] -0.122 | [2] 0.052 | [3] 0.021 | [4] -0.002 | [5] -0.013 | [6] 0.024 | [7] 0.067 | [8] 0.024 | IRAK-1-4 Inhibitor I 0.007 | ibrutinib -0.035 | [9] -0.012 | ralimetinib -0.064 | [10] -0.021 | [11] 0.006 | [12] -0.004 | [13] -0.035 | [14] -0.011 | [15] 0.036 | [16] -0.056

HARS (UniProt P12081)
Chain of UniProt P12081 (P12081 whole entry, looked up): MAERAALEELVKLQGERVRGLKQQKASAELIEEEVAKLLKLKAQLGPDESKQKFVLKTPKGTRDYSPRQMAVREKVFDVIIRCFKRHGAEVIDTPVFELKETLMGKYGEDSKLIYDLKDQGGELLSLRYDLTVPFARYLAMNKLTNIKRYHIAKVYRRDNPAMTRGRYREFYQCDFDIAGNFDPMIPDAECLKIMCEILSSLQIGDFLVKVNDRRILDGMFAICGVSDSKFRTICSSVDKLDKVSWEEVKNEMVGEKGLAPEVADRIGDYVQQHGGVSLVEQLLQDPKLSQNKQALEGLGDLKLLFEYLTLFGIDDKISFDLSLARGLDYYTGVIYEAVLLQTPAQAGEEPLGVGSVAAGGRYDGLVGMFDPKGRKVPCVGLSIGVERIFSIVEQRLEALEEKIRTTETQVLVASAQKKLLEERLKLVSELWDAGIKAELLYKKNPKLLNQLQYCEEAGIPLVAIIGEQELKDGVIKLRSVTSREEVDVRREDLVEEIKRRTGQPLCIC
inactive: erlotinib -0.034 | [1] 0.006 | [2] -0.002 | [3] 0.021 | [4] -0.036 | [5] -0.005 | [6] 0.019 | [7] -0.016 | [8] 0.001 | IRAK-1-4 Inhibitor I -0.002 | ibrutinib -0.049 | [9] 0.022 | ralimetinib -0.002 | [10] 0.015 | [11] -0.039 | [12] -0.015 | [13] 0.008 | [14] 0.005 | [15] 0.008 | [16] 0.005

H2AFY (UniProt O75367)
Chain of UniProt O75367 (O75367 whole entry, looked up): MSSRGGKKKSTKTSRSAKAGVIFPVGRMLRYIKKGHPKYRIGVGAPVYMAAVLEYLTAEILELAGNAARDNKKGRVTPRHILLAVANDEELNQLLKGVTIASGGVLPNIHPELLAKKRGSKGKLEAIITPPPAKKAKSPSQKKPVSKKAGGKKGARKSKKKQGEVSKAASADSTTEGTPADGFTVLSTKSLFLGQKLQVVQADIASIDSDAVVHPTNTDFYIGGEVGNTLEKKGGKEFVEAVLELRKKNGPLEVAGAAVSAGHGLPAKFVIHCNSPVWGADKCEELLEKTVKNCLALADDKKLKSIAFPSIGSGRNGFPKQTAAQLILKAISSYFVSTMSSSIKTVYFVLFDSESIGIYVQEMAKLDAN
inactive: erlotinib 0.02 | [1] -0.026 | [2] 0.049 | [3] 0.069 | [4] 0.013 | [5] 0.069 | [6] 0.081 | [7] -0.051 | [8] -0.113 | IRAK-1-4 Inhibitor I 0.02 | ibrutinib 0.051 | [9] -0.056 | ralimetinib -0.025 | [10] -0.043 | [11] 0 | [12] -0.003 | [13] -0.148 | [14] -0.053 | [15] -0.033 | [16] -0.001

IFITM3 (UniProt Q01628)
inactive: erlotinib -0.136 | [1] -0.11 | [2] 0.062 | [3] 0.004 | [4] -0.094 | [5] -0.122 | [6] 0.084 | [7] -0.095 | [8] -0.069 | IRAK-1-4 Inhibitor I -0.026 | ibrutinib -0.07 | [9] -0.042 | ralimetinib 0.179 | [10] 0.078 | [11] 0.003 | [12] -0.173 | [13] -0.117 | [14] -0.133 | [15] -0.026 | [16] 0.129

INTS7 (UniProt Q9NVH2)
Chain of UniProt Q9NVH2 (Q9NVH2 whole entry, looked up): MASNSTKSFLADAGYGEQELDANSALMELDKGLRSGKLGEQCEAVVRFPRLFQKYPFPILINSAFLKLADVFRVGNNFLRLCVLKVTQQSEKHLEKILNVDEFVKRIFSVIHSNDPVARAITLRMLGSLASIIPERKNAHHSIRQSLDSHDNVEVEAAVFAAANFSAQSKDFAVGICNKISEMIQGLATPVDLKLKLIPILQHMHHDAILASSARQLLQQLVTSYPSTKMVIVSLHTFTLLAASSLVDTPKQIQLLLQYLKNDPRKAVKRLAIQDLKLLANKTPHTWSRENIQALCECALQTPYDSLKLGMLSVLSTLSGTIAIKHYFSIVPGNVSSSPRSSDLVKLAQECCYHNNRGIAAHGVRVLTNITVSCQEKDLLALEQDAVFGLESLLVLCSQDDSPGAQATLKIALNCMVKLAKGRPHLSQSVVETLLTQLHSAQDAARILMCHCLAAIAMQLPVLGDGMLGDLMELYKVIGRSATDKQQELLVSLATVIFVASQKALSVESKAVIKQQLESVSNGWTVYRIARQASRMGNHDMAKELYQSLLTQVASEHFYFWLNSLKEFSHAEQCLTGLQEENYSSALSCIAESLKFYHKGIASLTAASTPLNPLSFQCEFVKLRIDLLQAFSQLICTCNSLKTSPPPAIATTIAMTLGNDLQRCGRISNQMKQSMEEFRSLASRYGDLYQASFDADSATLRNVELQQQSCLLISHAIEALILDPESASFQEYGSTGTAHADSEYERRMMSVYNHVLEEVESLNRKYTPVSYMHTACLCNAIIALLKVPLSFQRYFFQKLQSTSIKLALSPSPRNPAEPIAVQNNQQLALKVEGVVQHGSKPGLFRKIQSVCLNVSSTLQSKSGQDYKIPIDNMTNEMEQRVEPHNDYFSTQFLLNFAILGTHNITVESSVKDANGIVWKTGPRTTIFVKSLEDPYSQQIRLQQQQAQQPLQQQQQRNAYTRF
active: [4] 0.441 | [14] 0.543
inactive: erlotinib 0.076 | [1] -0.183 | [2] -0.01 | [3] 0.041 | [5] -0.044 | [6] 0.026 | [7] -0.019 | [8] 0.035 | IRAK-1-4 Inhibitor I 0 | ibrutinib 0.012 | [9] 0.061 | ralimetinib 0.083 | [10] -0.024 | [11] 0.023 | [12] 0.023 | [13] -0.09 | [15] 0.007 | [16] 0.039

HMGB1 (UniProt P09429)
Chain of UniProt P09429 (P09429 whole entry, looked up): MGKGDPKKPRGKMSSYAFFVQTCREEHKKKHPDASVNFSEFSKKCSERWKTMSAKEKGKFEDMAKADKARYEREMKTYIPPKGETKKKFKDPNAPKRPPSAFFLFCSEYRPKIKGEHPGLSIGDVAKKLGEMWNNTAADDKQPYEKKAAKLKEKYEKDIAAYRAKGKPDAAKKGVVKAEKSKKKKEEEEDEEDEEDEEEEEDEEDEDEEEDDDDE
inactive: erlotinib -0.024 | [1] -0.017 | [2] -0.021 | [3] -0.03 | [4] -0.001 | [5] 0.035 | [6] 0.007 | [7] 0.012 | [8] 0.001 | IRAK-1-4 Inhibitor I -0.015 | ibrutinib -0.012 | [9] -0.013 | ralimetinib -0.102 | [10] 0.057 | [11] 0.032 | [12] -0.022 | [13] -0.002 | [14] 0.036 | [15] -0.077 | [16] -0.098

IRF2BP1 (UniProt Q8IU81)
Chain of UniProt Q8IU81 (Q8IU81 whole entry, looked up): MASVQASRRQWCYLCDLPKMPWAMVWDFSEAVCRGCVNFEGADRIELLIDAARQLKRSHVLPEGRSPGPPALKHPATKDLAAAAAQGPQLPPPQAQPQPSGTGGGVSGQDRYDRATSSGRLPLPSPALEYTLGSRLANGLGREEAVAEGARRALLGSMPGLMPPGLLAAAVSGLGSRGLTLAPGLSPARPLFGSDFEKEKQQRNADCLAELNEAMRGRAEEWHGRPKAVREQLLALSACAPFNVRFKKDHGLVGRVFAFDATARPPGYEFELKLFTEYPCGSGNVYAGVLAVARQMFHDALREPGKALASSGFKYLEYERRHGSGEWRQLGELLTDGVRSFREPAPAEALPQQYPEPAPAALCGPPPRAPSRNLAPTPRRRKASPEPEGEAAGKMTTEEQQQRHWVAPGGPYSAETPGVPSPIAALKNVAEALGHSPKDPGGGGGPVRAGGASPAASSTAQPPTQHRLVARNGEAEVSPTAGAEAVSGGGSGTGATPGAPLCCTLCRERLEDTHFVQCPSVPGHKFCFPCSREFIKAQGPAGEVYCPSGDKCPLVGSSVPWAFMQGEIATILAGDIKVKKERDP
inactive: erlotinib -0.024 | [1] -0.114 | [2] 0.022 | [3] -0.016 | [4] 0.021 | [5] -0.039 | [6] -0.021 | [7] -0.057 | [8] 0.006 | IRAK-1-4 Inhibitor I -0.018 | ibrutinib 0.003 | [9] 0.027 | ralimetinib 0.008 | [10] 0.02 | [11] 0.006 | [12] -0.016 | [13] -0.027 | [14] 0.02 | [15] -0.001 | [16] -0.038

HNRNPUL1 (UniProt Q9BUJ2)
Chain of UniProt Q9BUJ2 (Q9BUJ2 whole entry, looked up): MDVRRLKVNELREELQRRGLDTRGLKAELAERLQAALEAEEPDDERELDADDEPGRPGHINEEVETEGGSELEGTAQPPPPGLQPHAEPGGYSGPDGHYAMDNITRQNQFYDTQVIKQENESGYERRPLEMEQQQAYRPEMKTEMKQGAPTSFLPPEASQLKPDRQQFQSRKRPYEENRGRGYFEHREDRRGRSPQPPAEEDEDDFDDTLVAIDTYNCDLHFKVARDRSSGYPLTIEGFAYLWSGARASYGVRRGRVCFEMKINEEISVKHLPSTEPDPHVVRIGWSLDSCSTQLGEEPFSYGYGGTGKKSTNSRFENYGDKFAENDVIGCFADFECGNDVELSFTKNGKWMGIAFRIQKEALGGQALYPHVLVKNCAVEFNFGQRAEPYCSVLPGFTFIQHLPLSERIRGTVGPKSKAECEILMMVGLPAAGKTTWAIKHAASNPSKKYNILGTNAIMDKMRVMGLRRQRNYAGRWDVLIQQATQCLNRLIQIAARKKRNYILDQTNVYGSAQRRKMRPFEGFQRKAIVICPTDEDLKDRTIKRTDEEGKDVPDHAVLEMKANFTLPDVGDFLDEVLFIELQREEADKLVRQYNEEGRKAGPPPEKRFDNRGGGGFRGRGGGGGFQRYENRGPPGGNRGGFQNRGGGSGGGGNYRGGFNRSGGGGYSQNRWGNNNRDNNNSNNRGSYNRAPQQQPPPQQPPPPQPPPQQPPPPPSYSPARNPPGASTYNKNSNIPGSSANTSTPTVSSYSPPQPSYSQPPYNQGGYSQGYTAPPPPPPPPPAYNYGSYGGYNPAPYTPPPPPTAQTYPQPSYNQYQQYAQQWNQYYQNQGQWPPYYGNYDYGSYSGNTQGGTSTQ
inactive: erlotinib -0.039 | [1] 0.011 | [2] 0.002 | [3] -0.016 | [4] -0.023 | [5] -0.045 | [6] 0.03 | [7] 0.01 | [8] -0.02 | IRAK-1-4 Inhibitor I -0.032 | ibrutinib 0.028 | [9] -0.13 | ralimetinib 0.017 | [10] -0.014 | [11] -0.019 | [12] 0 | [13] -0.012 | [15] 0 | [16] 0.007
active: [14] -0.275

GSK3A (UniProt P49840)
Chain of UniProt P49840 (P49840 whole entry, looked up): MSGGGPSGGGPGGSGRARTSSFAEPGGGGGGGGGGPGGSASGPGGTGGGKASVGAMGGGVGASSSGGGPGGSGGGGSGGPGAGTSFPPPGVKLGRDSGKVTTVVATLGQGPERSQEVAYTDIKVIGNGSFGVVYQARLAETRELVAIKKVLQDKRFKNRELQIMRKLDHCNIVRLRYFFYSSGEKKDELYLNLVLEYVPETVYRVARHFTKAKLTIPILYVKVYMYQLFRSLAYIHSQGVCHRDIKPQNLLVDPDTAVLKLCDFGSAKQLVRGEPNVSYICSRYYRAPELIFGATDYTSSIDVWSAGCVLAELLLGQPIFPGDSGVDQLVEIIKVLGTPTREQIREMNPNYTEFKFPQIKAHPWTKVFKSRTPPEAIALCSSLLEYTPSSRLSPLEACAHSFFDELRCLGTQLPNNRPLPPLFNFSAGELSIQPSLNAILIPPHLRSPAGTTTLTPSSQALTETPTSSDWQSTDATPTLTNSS
inactive: erlotinib -0.029 | [1] -0.103 | [2] -0.034 | [3] 0.069 | [4] 0.066 | [5] 0.295 | [6] 0.182 | [7] 0.163 | [8] 0.018 | IRAK-1-4 Inhibitor I -0.014 | ibrutinib -0.01 | [9] 0.146 | ralimetinib 0.022 | [10] -0.001 | [11] -0.045 | [12] -0.017 | [13] 0.01 | [14] -0.109 | [15] -0.007 | [16] 0.207

HK2 (UniProt P52789)
inactive: erlotinib 0.013 | [1] 0.007 | [2] -0.045 | [3] 0.019 | [4] -0.01 | [5] 0.026 | [6] -0.027 | [7] -0.016 | [8] 0.004 | IRAK-1-4 Inhibitor I -0.002 | ibrutinib 0.021 | [9] -0.005 | ralimetinib 0.019 | [10] 0.006 | [11] -0.029 | [12] -0.007 | [13] 0.006 | [14] 0.008 | [15] 0.002 | [16] 0.011

HMGA1 (UniProt P17096)
Chain of UniProt P17096 (P17096 whole entry, looked up): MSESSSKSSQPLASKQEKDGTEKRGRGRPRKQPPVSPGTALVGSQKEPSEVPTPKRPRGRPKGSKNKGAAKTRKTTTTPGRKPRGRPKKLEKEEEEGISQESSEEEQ
inactive: erlotinib -0.037 | [1] -0.053 | [2] -0.001 | [3] -0.026 | [4] -0.053 | [5] -0.007 | [6] 0.026 | [7] 0.036 | [8] 0.013 | IRAK-1-4 Inhibitor I -0.022 | ibrutinib 0.004 | [9] -0.022 | ralimetinib -0.024 | [10] -0.043 | [11] 0.002 | [12] -0.03 | [13] 0.075 | [14] -0.008 | [15] -0.023 | [16] -0.017

IMPDH1 isoform 6 (UniProt P20839)
Chain of UniProt P20839 (P20839 whole entry, looked up): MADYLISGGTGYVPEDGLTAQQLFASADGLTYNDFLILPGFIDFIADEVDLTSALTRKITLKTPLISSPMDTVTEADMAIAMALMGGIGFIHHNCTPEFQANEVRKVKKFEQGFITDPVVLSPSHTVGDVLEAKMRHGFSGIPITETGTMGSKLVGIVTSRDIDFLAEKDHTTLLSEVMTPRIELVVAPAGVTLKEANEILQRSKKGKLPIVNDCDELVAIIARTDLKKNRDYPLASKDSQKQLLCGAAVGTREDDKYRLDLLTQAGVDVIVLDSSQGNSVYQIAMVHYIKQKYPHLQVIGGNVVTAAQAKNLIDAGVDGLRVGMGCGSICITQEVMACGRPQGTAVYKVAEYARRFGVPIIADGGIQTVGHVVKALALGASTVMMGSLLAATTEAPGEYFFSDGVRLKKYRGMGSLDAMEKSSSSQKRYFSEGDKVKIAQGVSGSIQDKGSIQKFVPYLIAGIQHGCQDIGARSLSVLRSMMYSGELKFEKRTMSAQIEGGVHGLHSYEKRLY
inactive: erlotinib 0.018 | [1] 0.036 | [2] -0.031 | [3] 0.009 | [4] -0.001 | [5] -0.001 | [6] 0.017 | [7] 0.028 | [8] 0.032 | IRAK-1-4 Inhibitor I 0.003 | ibrutinib -0.007 | [9] 0.009 | ralimetinib 0.034 | [10] -0.007 | [11] 0.01 | [12] -0.039 | [13] 0.033 | [14] 0.014 | [15] -0.005 | [16] -0.004

HAUS5 (UniProt O94927)
inactive: erlotinib 0.046 | [1] 0.021 | [2] -0.071 | [3] -0.015 | [4] -0.045 | [5] -0.009 | [6] 0.113 | [7] 0.031 | [8] -0.017 | IRAK-1-4 Inhibitor I 0.033 | ibrutinib 0 | [9] 0.002 | ralimetinib 0.034 | [10] 0.017 | [11] 0.027 | [12] -0.027 | [13] 0 | [14] 0 | [15] 0.033 | [16] 0.021

HIST2H2AA3 (UniProt Q6FI13)
inactive: erlotinib -0.012 | [1] -0.956 | [2] 0.002 | [3] -0.054 | [4] -0.05 | [5] 0.126 | [6] 0.012 | [7] 0.083 | [8] 0.019 | IRAK-1-4 Inhibitor I -0.055 | ibrutinib -0.011 | [9] -0.014 | ralimetinib -0.112 | [10] 0.065 | [11] 0 | [12] -0.012 | [13] 0.028 | [14] -0.046 | [15] 0.032 | [16] 0.045

GSTZ1 (UniProt G3V4T6)
inactive: erlotinib 0.018 | [1] -0.034 | [2] 0.032 | [3] -0.003 | [4] 0.02 | [5] -0.043 | [6] 0.026 | [7] 0.017 | [8] 0.064 | IRAK-1-4 Inhibitor I 0.016 | ibrutinib 0 | [9] 0 | ralimetinib 0.014 | [10] -0.019 | [11] 0.004 | [12] 0.01 | [13] 0.036 | [14] -0.02 | [15] -0.003 | [16] -0.016

IGF2BP2 (UniProt Q9Y6M1)
inactive: erlotinib 0.022 | [1] 0.049 | [2] -0.041 | [3] -0.032 | [4] 0.031 | [5] 0 | [6] -0.08 | [7] -0.023 | [8] 0.051 | IRAK-1-4 Inhibitor I -0.022 | ibrutinib 0.035 | [9] 0.007 | ralimetinib 0.056 | [10] 0.035 | [11] 0.007 | [12] -0.008 | [13] -0.036 | [14] -0.075 | [15] 0.006 | [16] 0.056

— the supplement of paper PMC10849652
